Source: PubChem BioAssay (NCATS)
Inconclusive results are not listed. Unmarked numbers belong to inactive results. Active and inactive are the calls of the source. Calls come from the whole dose curve; as a rule, active = well fitted inhibition curve with a large enough effect; inconclusive = small, poorly fitted or top-dose-only effect; inactive = flat fitted curve, though single readings scatter.

What follows are compounds tested against Phospholipid hydroperoxide glutathione peroxidase GPX4 (Homo sapiens) (UniProt P36969) (assay: Primary qHTS Assay for Inhibitors of Recombinant Selenoprotein Glutathione Peroxidase 4 (GPX4) (AID 1845192; note: nearly all actives have a fitted effect of over 65% in size)). Conditions: recombinant GPX4, GR-coupled NADPH fluorescence, 15 min; series mostly up to 50 µM; activity change, negative = inhibition: at the top concentration.
Method in brief: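 NADPH consumption, followed by fluorescence at 340/450 nm between 0 and 15 min, reports GPX4 activity via coupled glutathione reductase (100 nM). Enzyme 200 nM was pre-exposed to compound 30 min; 0.5 mM cumene hydroperoxide and 1 mM GSH served as substrates.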
% is set by controls: 0 for no effect and ±100 for the full control effect; potency is the fitted concentration of half-maximal effect.

Chain of Phospholipid hydroperoxide glutathione peroxidase GPX4 (Homo sapiens) (P36969 whole entry, looked up): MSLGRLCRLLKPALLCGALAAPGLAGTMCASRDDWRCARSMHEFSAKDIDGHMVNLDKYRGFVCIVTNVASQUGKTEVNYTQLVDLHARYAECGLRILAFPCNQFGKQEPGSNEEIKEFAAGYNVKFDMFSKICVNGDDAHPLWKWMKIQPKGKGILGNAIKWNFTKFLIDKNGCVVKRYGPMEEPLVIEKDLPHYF

Compound | Potency | activity change, negative = inhibition | outcome
Cc1c(N(C)CS(=O)(=O)O)c(=O)n(-c2ccccc2)n1C | 2000 nM (active) | – | –
Cc1ncc(CSSCc2cnc(C)c(O)c2CO)c(CO)c1O | – | -18.2% | –
CN(C)CCCOc1nn(Cc2ccccc2)c2ccccc12 | inactive | – | –
CCN(CC)C(=O)N1CCN(C)CC1 | – | -24.6% | –
N[C@H](Cc1c[nH]c2ccccc12)C(=O)O | – | -20.1% | –
C#C[C@]1(O)CC[C@H]2[C@@H]3CCC4=CC(=O)CC[C@@H]4[C@H]3CC[C@@]21C | – | – | inactive
Cc1ccc(Nc2c(F)cccc2Cl)c(CC(=O)O)c1 | inactive | – | –
Nc1ccn([C@@H]2O[C@H](CO)[C@@H](O)C2(F)F)c(=O)n1 | inactive | – | –
Cc1cccn2c(=O)c(-c3nnn[nH]3)cnc12 | – | – | inactive [at 27.8 µM]
